About 5,000 (1.2%) of roughly 410,000 compounds were called active. Not shown: some 13% with an inconclusive outcome. What follows is part of a selection rich in actives, with near analogues and random picks from the rest. A number with no mark means an inactive call. The call rests on the fitted dose curve; in most records, active means well fitted inhibition curve with a large enough effect; inconclusive means small, poorly fitted or top-dose-only effect; inactive means no such curve, though single readings can be large or run the other way.
On the % scale 0 is the no-effect control and ±100 the full control effect; potency means the concentration at half of the fitted maximal effect.

The nature of the test: qHTS for Inhibitors of TGF-b. Further: nearly all actives have a fitted effect of over 65% in size. As to conditions: HepG2 CAGA-GFP TGF-b/SMAD3 reporter, GFP fluorescence, 18 h, TGF-beta stimulated, 500 pg/mL final; series mostly up to 46.1 µM; activity, negative = inhibition: at the top concentration. Summed up:
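Read-out: total well GFP (ex488/em500-530) summed from mean per-cell fluorescence. Cells: HEPG2 CAGA-GFP, 1% FBS DMEM, 18 h at 37 degrees C with 500 pg/mL final TGF-beta. Unstimulated wells served as the full-inhibition control; stimulated DMSO wells = 0%.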
A general note: Quantitative high-throughput screening tests each substance at several concentrations.
With `CC(C)S(=O)(=O)c1oc(-c2ccc(F)cc2)nc1S(=O)(=O)c1ccc(F)cc1`, the Potency is 1.26 µM (active).
`CC(=O)c1ccc(Nc2nc(C(N)c3ccccc3)cs2)cc1` (configuration not stated): the “activity, negative = inhibition” value was -0.831%.
Same read-out and setting: the result for `COc1cc(Nc2nc3ccc(Cl)cc3n3cnnc23)cc(OC)c1OC` reads 39.4%; that for `Cc1ccc(S(=O)(=O)n2nc(-c3ccc(Cl)cc3)nc2NCc2ccccc2)cc1`, -0.47%; that for `COc1ccc(-c2cnc(SCCNC(=O)c3ccc4c(c3)OCO4)[nH]2)cc1`, -2.86%.
`CC(C)CC[n+]1ccn(C2=C([O-])c3ccccc3C(=O)/C2=N\S(=O)(=O)c2ccccc2)c1`: the Potency was 3.16 µM (active).
For the compound `CCOC(=O)c1ccc(NC(=O)c2nc(SCc3ccc(F)cc3)ncc2Cl)cc1`, the “activity, negative = inhibition” value is -12.1%.
In the case of `Clc1ccc(Nc2nc(-c3cccs3)cs2)nc1`, the Potency was 11.2 µM (active).
In the case of `COc1cc(CC(=O)Nc2nc(-c3ccc(F)c(F)c3)cs2)cc(OC)c1OC`, the Potency is 11.2 µM (active).
Turning to `O=[N+]([O-])c1ccc(S(=O)(=O)N2CCN(c3nc(-c4ccccc4)nc4ccccc34)CC2)cc1`, the “activity, negative = inhibition” value is 3.85%.
As to `CCc1ccc(NC(=O)c2nn(-c3ccc(C)cc3)c(=O)n(C)c2=O)cc1`, the “activity, negative = inhibition” value is -14.4%.
`COc1ccccc1Oc1ccc(S(=O)(=O)Nc2cccnc2)cc1`: the “activity, negative = inhibition” value was 9.04%.
The same measure, in the same setting: then `Cc1ccc(NC(=O)CSc2nc3ccccc3c3nc(CCn4cncc4C)nn23)cc1F`, with 50.7%.
On the same count and under the same terms, then `CCc1ccc(OCCCn2c(CCCNC(=O)C3CCCCC3)nc3ccccc32)cc1`, with 1.56%.
Still for that read-out and setting: then `CCCCNC(=O)Cn1c(SCc2cccc(Cl)c2)nc2ccncc21`, with -13.9%; and `Cc1cc(C)cc(NC(=O)Cc2csc(C)n2)c1`, with 0%.
`O=C(CC(NCc1cccnc1)C(=O)O)Nc1ccc(O)cc1` (configuration not stated): the “activity, negative = inhibition” value is 3.04%.
As for `COc1ccccc1NC(=S)NC(=O)C(C)C`, the “activity, negative = inhibition” value was -9.88%.
The same measure, in the same setting: then `COc1ccc(CCNC(=O)C(=O)NCC(c2ccco2)S(=O)(=O)c2cccs2)cc1OC` (configuration not stated), with 1.36%.
For the compound `CN(C)C(=O)c1cccc(-c2cnc3sc(NCc4ccc5c(c4)OCO5)nn23)c1`, the Potency was 10 µM (active).
On to `O=C1NC(Nc2nc3ccccc3s2)(C(F)(F)F)C(=O)N1C1CCCCC1` (configuration not stated), for which the Potency is 7.94 µM (active).
In the case of `O=C(Nc1nnc(SCc2c(Cl)cccc2Cl)s1)c1cccc([N+](=O)[O-])c1`, the “activity, negative = inhibition” value was -25%.
Still for that read-out and setting: then `COc1cc(CN(C(=O)c2ccccc2Br)c2ccccn2)cc(OC)c1OC`, with -7.28%; and `COc1ccc(CCNC(=O)c2cn(C)c3ccc(S(=O)(=O)N(C)C4CCCCC4)cc3c2=O)cc1OC`, with 16%.
As to `O=C1CCCC2=C1C(c1cccs1)CC(=O)N2c1ccc(F)cc1` (configuration not stated), the “activity, negative = inhibition” value was 16.1%.
Still for that read-out and setting: then `Cc1ccc(-n2nnnc2CNC(=O)c2ccccc2C)cc1C`, with -0.406%; and `COc1ccc(N2C(=O)CSC23C(=O)N(Cc2cccc(F)c2)c2ccccc23)cc1Cl` (configuration not stated), with 0.856%; and `Cc1ccc(C2C=C(c3ccc(Cl)cc3)Nc3nc(NC(=O)CCC(=O)O)nn32)cc1` (configuration not stated), with 26.6%.
Take `CCc1ccc(-n2nnc(-c3nc(-c4ccccc4)no3)c2C)cc1`: the “activity, negative = inhibition” value is -34.3%.
In the case of `COc1ccc(C)cc1S(=O)(=O)N1CCN(S(=O)(=O)c2cc(C(=O)O)ccc2C)CC1`, the Potency is 6.31 µM (active).
Consider `O=C(CN1C(=O)COc2ccc(S(=O)(=O)N3CCOCC3)cc21)N1CCN(c2cccc(Cl)c2)CC1`, for which the “activity, negative = inhibition” value is 11.3%.
Take `O=[N+]([O-])c1cc(S(=O)(=O)N2CCCC2)ccc1NN=C1CCCC1`: the “activity, negative = inhibition” value is -8.61%.
Still for that read-out and setting: then `Cn1nc(-c2ccccc2)c(-c2ccccc2)c(C(=O)Nc2ccc(S(N)(=O)=O)cc2)c1=O`, with -0.749%.
Take `Cc1ccc(S(=O)(=O)c2nnn3c2nc(N2CCN(c4ccccc4F)CC2)c2cc(Cl)ccc23)cc1C`: the “activity, negative = inhibition” value was 8.18%.
As to `COc1ccc(CN2CCCC(N3CCc4ccccc4C3)C2)c(O)c1` (configuration not stated), the “activity, negative = inhibition” value is -14.6%.
On the same count and under the same terms, then `CC(NC(=S)Nc1ccccc1)C1COc2ccccc2O1` (configuration not stated), with 0%.
In the case of `Cc1ccccc1Cn1c2ccccc2c2cnn(CC(=O)NCc3ccco3)c(=O)c21`, the “activity, negative = inhibition” value was -15%.
The same measure, in the same setting: then `COc1ccc(-c2cc(NC=O)c3ncc(-c4ccccc4)n3c2)cc1OC`, with -7.58%.
As for `Cc1ccc(CC2(C)C(=O)Nc3ccc(OC(F)(F)F)cc32)cc1` (configuration not stated), the Potency is 15.8 µM (active).
With `COc1ccc(CCNC(=O)c2cnc3sc(N4CCCCCC4)nn3c2=O)cc1OC`, the “activity, negative = inhibition” value was -10.2%.
As for `COc1ccc(C(=O)COC(=O)c2ccc([N+](=O)[O-])s2)cc1OC`, the “activity, negative = inhibition” value was -5.53%.
Still for that read-out and setting: the result for `Cc1nc2nc(SCC(=O)NC3CCC(C)CC3)nn2c(C)c1Cc1ccccc1Cl` (configuration not stated) reads -30.1%.
Same read-out and setting: then `CCn1cc(C(=O)N2CCN(c3cc(Cl)ccc3C)CC2)c(=O)c2cc(S(=O)(=O)N3CCCC3)ccc21`, with -8.29%; and `COc1ccc(-c2ccc(OC)c(C3C4C=CCC(C)C4C(=O)N3Cc3ccccc3)c2)cc1C` (configuration not stated), with 6.54%.
As for `Cc1ccc(-c2nc(CSCC(=O)NC3CCN(Cc4ccccc4)CC3)c(C)o2)cc1`, the Potency is 11.2 µM (active).
Consider `Cc1ccc(Cn2cnc3c(cnn3C(C)(C)C)c2=O)c(F)c1`, for which the “activity, negative = inhibition” value was -14.2%.
Consider `CC(=O)/C(=N\Nc1ccc(Cl)cc1Cl)Sc1cccc2cccnc12`, for which the Potency is 2.82 µM (active).
